Test results: PubChem BioAssay
The source made the active and inactive calls.

Assays:
[1] = E. coli DRC41 culture turbidity changes, primary screen, E. coli filamentation inducer project, strain DRC41, OD650, 48 h (AID 1152);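 further: E. coli MC1000 strain DRC41 lacking acrAB efflux pump and sulA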; conditions: E. coli DRC41 (acrAB sulA), higher = more signal, called active from +8 up or from −8 down
[2] = small-molecule binders of probe aLefty1, primary screen, biochemical, small-molecule microarray, 635/667 nm fluorescence (AID 1153); conditions: higher = more signal;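 further: score merges spot fluorescence with signal-to-noise ratio from the scanned slide images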
[3] = PSAC antagonists in infected red cells, primary screen, cell-based, P. falciparum Indochina, OD700, 1 h (AID 1154); conditions: P. falciparum Indochina infected RBC osmotic lysis, higher = more signal, called active from +8 up or from −8 down
[4] = PSAC antagonists in infected red cells, primary screen, cell-based, P. falciparum Indochina, OD700, 2 h (AID 1155);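 further: lysis reports solute entry through the parasite surface anion channel PSAC; channel blockers reduce lysis of infected cells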; conditions: P. falciparum Indochina infected erythrocytes, osmotic lysis OD700; higher = more signal, called active from +8 up or from −8 down
[5] = osmotic lysis modulators in infected erythrocytes, primary screen, PSAC antagonist project, cell-based, P. falciparum Indochina, OD700, 3 h (AID 1156); conditions: higher = more signal, called active from +8 up or from −8 down
[6] = PSAC antagonists in infected red cells, primary screen, cell-based, P. falciparum Indochina, OD700, 18 h (AID 1157); conditions: P. falciparum Indochina infected erythrocytes, osmotic lysis OD700, 18 h; higher = more signal, called active from +8 up or from −8 down
[7] = modulators of S6 phosphorylation in cells, primary screen, cell-based, A549, cytoblot, luminescence, serum-stimulated (AID 1158); conditions: A549 phospho-S6 cytoblot, 5 h, higher = more signal;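 further: serum-stimulated A549 lung adenocarcinoma cells; signal is phosphorylated S6 detected by cytoblot immunostaining with HRP secondary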
[8] = molecular target: NADPH oxidase 2 (Homo sapiens) (UniProt P04839); experiment: NOX2-dependent H2O2 signal modulators, primary screen, NOX inhibitor project, cell-based, HEK293-NOX2, PMA-stimulated, Amplex Red fluorescence (AID 1159); conditions: 45 min, higher = more signal, called active from +8 up or from −8 down; further: test concentration not given here
NADPH oxidase 2 (Homo sapiens), sequence (P04839 whole entry, looked up): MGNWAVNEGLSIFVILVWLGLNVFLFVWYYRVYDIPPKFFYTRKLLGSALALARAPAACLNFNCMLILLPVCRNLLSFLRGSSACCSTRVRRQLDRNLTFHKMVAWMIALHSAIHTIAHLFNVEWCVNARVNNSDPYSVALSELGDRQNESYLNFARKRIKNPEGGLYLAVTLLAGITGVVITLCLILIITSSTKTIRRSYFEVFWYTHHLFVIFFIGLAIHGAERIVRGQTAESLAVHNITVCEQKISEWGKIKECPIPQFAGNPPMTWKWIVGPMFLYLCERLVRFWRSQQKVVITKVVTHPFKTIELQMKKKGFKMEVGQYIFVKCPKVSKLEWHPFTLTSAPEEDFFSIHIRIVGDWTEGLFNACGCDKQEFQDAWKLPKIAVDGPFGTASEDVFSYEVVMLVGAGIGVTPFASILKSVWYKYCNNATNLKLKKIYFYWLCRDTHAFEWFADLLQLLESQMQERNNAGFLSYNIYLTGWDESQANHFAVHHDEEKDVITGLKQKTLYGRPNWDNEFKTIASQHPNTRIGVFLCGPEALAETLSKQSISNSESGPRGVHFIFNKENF

[9] = molecular target: NADPH oxidase 4 (Homo sapiens) (UniProt Q9NPH5); experiment: NOX4-dependent H2O2 signal modulators, primary screen, NOX inhibitor project, cell-based, HEK293-NOX4, tetracycline-induced, Amplex Red fluorescence (AID 1160); conditions: 45 min, higher = more signal, called active from +8 up or from −8 down
NADPH oxidase 4 (Homo sapiens), sequence (Q9NPH5 whole entry, looked up): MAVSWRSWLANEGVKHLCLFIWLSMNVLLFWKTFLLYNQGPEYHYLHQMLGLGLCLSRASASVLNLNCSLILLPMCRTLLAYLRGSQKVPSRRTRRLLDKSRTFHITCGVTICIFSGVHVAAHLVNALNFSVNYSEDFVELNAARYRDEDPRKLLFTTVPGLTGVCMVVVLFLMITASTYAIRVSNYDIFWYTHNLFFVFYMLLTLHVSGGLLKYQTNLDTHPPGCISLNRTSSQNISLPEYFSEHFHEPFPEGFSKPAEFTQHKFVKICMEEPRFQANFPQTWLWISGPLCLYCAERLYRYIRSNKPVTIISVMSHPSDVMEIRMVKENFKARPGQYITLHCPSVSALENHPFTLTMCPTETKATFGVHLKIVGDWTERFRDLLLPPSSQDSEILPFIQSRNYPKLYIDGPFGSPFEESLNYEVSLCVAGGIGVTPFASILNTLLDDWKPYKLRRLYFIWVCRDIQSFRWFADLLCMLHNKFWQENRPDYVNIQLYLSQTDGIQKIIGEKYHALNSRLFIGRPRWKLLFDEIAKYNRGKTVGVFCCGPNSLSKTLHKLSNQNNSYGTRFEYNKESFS

[10] = molecular target: NADPH oxidase 5 (Homo sapiens) (UniProt Q96PH1); experiment: NOX5-dependent H2O2 signal modulators, primary screen, NOX inhibitor project, cell-based, HEK293-NOX5, Amplex Red fluorescence (AID 1161); conditions: HEK293-NOX5, ionomycin, 45 min, higher = more signal
NADPH oxidase 5 (Homo sapiens), sequence (Q96PH1 whole entry, looked up): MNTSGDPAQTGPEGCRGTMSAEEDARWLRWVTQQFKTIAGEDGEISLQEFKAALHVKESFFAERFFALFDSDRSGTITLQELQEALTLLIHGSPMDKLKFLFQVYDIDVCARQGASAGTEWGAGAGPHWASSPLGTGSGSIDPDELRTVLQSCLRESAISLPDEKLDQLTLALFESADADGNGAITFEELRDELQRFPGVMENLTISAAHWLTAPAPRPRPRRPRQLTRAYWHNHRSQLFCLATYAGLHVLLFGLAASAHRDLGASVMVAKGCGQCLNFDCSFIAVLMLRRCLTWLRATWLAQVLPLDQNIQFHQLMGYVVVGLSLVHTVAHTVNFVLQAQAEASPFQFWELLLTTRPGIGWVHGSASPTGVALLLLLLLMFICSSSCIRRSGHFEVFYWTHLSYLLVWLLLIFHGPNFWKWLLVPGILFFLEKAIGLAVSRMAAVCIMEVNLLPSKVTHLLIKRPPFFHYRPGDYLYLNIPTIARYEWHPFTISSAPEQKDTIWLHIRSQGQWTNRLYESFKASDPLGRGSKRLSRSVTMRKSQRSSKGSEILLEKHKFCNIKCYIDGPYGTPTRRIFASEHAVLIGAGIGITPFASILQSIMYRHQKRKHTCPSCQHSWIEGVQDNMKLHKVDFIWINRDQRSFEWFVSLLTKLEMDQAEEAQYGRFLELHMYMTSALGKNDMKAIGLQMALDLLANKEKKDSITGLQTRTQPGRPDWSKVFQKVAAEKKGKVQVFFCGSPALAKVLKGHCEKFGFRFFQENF

[11] = A549 cell viability effects, profiling panel, calcein-AM fluorescence, 48 h, basal (AID 1162); conditions: higher = more signal; further: test concentration not given here
[12] = adipocyte viability effects, profiling panel, cell-based, 3T3-L1 adipocytes, calcein-AM fluorescence, 48 h, basal (AID 1163); conditions: 3T3-L1 adipocytes viability, higher = more signal; further: test concentration not given here
[13] = HepG2 cell viability effects, profiling panel, calcein-AM fluorescence, 48 h, basal (AID 1164); conditions: higher = more signal; further: test concentration not given here
[14] = MM1S cell viability effects, profiling panel, calcein-AM fluorescence, 48 h, basal (AID 1165); conditions: higher = more signal;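 further: viability of MM1S multiple myeloma cells under basal unstimulated conditions; test concentration not given here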
[15] = basal RPMI8226 viability, no added stimulus, profiling panel, cell-based, calcein-AM fluorescence, 48 h, PK04 Diversity Set (AID 1166); conditions: RPMI8226 myeloma viability, higher = more signal;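 further: cells grown under basal conditions without added stimulus; test concentration not given here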
[16] = basal HepG2 mitochondrial membrane potential changes, profiling panel, cell-based, JC-1 fluorescence, 24 h, 100 nL compound (AID 1167); conditions: higher = more signal; further: test concentration not given here
[17] = basal 3T3-L1 adipocyte mitochondrial potential changes, profiling panel, cell-based, JC-1 fluorescence, 3T3-L1 adipocytes, 24 h, 100 nL compound (AID 1168); conditions: JC-1 mitochondrial fluorescence, higher = more signal, called active from +8 up or from −8 down; further: test concentration not given here
[18] = basal RPMI8226 mitochondrial membrane potential changes, profiling panel, cell-based, JC-1 fluorescence, 24 h, 100 nL compound (AID 1169); conditions: RPMI8226 myeloma, JC-1 mitochondrial potential fluorescence, higher = more signal; further: test concentration not given here
[19] = basal MM1S mitochondrial membrane potential changes, profiling panel, cell-based, JC-1 fluorescence, 24 h, 100 nL compound (AID 1170); conditions: higher = more signal; further: test concentration not given here
[20] = A549 lung cancer cell viability effects, profiling panel, resazurin fluorescence, 24 h, PK04 Diversity Set (AID 1171); conditions: higher = more signal, called active from +8 up or from −8 down; further: test concentration not given here

Compound | z-score [1] | composite z-score [2] | z-score [3] | z-score [4] | z-score [5] | z-score [6] | z-score [7] | z-score [8] | z-score [9] | z-score [10] | z-score [11] | z-score [12] | z-score [13] | z-score [14] | z-score [15] | z-score [16] | z-score [17] | z-score [18] | z-score [19] | z-score [20]
C=CCOC(=O)[C@H]1[C@@H]2C(=O)O[C@@H](c3ccccc3)[C@@H](c3ccccc3)N2[C@@H](c2ccc(OCCOC(=O)[C@H]3C[C@H]4C(=O)N[C@@H](CC(C)C)C(=O)N4[C@H]3c3ccc(O)cc3)cc2)[C@]12C(=O)Nc1ccc(I)cc12 | -1.1 (inactive) | 0.0839 | -0.414 (inactive) | 0.739 (inactive) | -0.483 (inactive) | 0.47 (inactive) | -0.182 | 1.82 (inactive) | 0.43 (inactive) | 0.982 | 0.709 | -0.212 | 1.8 | -2.02 | 0.0851 | -0.626 | -0.804 (inactive) | -0.418 | -0.859 | 0.0559 (inactive)
Cc1ccc(C(C)CC(O)C2C=CC3C(=O)N(c4ccccc4)C(=O)C3N2Nc2ccc([N+](=O)[O-])cc2)o1 (stereo not given) | -0.571 (inactive) | 0.218 | 9.35 (active) | 2.22 (inactive) | 0.0777 (inactive) | 1.49 (inactive) | -0.359 | 0.414 (inactive) | -0.521 (inactive) | -1.27 | -0.483 | 0.0852 | 0.268 | -0.0308 | -0.259 | -0.414 | -2.12 (inactive) | -0.0508 | -1.54 | 0.35 (inactive)
C=CC[C@]12N=C(c3ccc(OCCCO)cc3)O[C@H]1c1ccccc1N(Cc1ccccc1)C2=O | 0.323 (inactive) | 0.445 | 28.8 (active) | 27.9 (active) | 3.64 (inactive) | 6.21 (inactive) | -0.329 | -0.89 (inactive) | 0.393 (inactive) | -0.835 | -0.739 | -0.082 | -0.957 | -3.44 | -3.83 | -0.433 | 2.12 (inactive) | -0.982 | -2.48 | -1.48 (inactive)
C=CCNC(=O)[C@H]1[C@@H]2C(=O)O[C@@H](c3ccccc3)[C@@H](c3ccccc3)N2[C@@H](c2ccc(OCCO)cc2)[C@]12C(=O)N(C(=O)OCCOC)c1ccccc12 | 0.159 (inactive) | 0.378 | 5.52 (inactive) | 0.926 (inactive) | 1.22 (inactive) | 0.759 (inactive) | 0.182 | 2.35 (inactive) | 0.743 (inactive) | -1.51 | 0.111 | 1.47 | -0.109 | -0.472 | -2.66 | 1.34 | 0.131 (inactive) | -0.562 | 0.465 | -0.918 (inactive)
CN1C(=O)C2C=CC(C(O)c3cccs3)N(Nc3ccccc3)C2C1=O (stereo not given) | -1.6 (inactive) | 0.206 | -0.203 (inactive) | 0.65 (inactive) | -0.109 (inactive) | 0.731 (inactive) | -1.19 | -2 (inactive) | -4.89 (inactive) | -3.11 | -0.439 | -0.612 | -0.436 | -1.64 | -0.535 | -0.693 | -0.841 (inactive) | -0.0836 | -0.528 | -0.654 (inactive)
COCCOC(=O)N1C(=O)[C@@]2(c3cc(C#CC4=CCCCC4)ccc31)[C@H](c1ccc(O)cc1)N1[C@H](c3ccccc3)[C@H](c3ccccc3)OC(=O)[C@H]1[C@@H]2C(N)=O | -0.623 (inactive) | -0.523 | 2.57 (inactive) | -0.403 (inactive) | 0.193 (inactive) | -0.104 (inactive) | -0.0587 | 0.823 (inactive) | 0.748 (inactive) | 1.03 | 0.505 | 0.633 | -0.364 | -2.77 | -4.14 | -2.55 | 0.29 (inactive) | -0.902 | -1.19 | -0.954 (inactive)
COC(=O)[C@@]1(Cc2ccc(F)cc2)[C@H]2c3cc(C(=O)N4CCCC4)n(Cc4cc(C)n(C)n4)c3C[C@H]2CN1C(=O)c1ccccc1 | -0.859 (inactive) | 0.291 | 2.02 (inactive) | 0.0953 (inactive) | 0.424 (inactive) | 0.742 (inactive) | -0.301 | 1.16 (inactive) | 0.368 (inactive) | -0.196 | -0.553 | -0.0099 | 0.499 | -0.391 | -0.382 | 2.16 | -1.13 (inactive) | -0.0438 | -0.461 | -0.156 (inactive)
COc1ccc(CCN2C(=O)[C@@]3(c4ccc([N+](=O)[O-])cc4)CC(=O)N(C4CCCCC4)[C@@H]3c3ccc(CO)cc32)cc1 | -0.183 (inactive) | 0.131 | -0.715 (inactive) | -0.0259 (inactive) | -0.979 (inactive) | -0.138 (inactive) | -0.423 | -1.47 (inactive) | -0.763 (inactive) | -0.0167 | 0.315 | -1.26 | -0.331 | 0.199 | 0.306 | -1.65 | -0.937 (inactive) | -0.694 | -0.838 | -0.113 (inactive)
